From PubChem BioAssay
The source made the active and inactive calls.

Columns and labels:
[1] = small molecules captured by biotinylated probe aFSTL3 – biochemical, small-molecule microarray, fluorescence 635/667, stem cell growth factor project, primary screen (AID 1064); details: higher = more signal;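 note: measures binding of the biotinylated anti-FSTL3 antibody to printed compounds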
[2] = binders from COS7 lysate, DM2A8 probe, primary screen, torsin A project, cell lysate, small-molecule microarray, fluorescence 635/667 (AID 1065); details: higher = more signal, COS7 lysate expressing mutant human TOR1A
[3] = small molecules captured by biotinylated probe aFGF2 – biochemical, small-molecule microarray, fluorescence 635/667, stem cell growth factor project, primary screen (AID 1067); details: higher = more signal;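 note: measures binding of biotinylated aFGF2 protein to printed compounds on slides; z-score merges feature fluorescence and signal-to-noise across triplicate slides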
[4] = small molecules captured by biotinylated probe aFGF10 – biochemical, small-molecule microarray, fluorescence 635/667, stem cell growth factor project, primary screen (AID 1071); details: higher = more signal;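 note: score merges 667 nm spot intensity and signal to noise from triplicate slides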
[5] = biological target: Neurogenic locus notch homolog protein 2 (Homo sapiens) (UniProt Q04721); experiment: small molecules binding Notch2 protein – biochemical, small-molecule microarray, 635 nm fluorescence, stem cell growth factors, primary screen (AID 1073); details: higher = more signal
[6] = biological target: Pro-neuregulin-1, membrane-bound isoform (Homo sapiens) (UniProt Q02297); experiment: small molecules binding neuregulin-1 protein – biochemical, small-molecule microarray, fluorescence 635/667, psychiatric disease protein project, primary screen (AID 1075); details: NRG1 binding, 635 nm fluorescence, higher = more signal;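 note: score combines 667 nm spot fluorescence with signal to noise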
[7] = system: Neuregulin-1 EGF-like domain; experiment: small molecules binding NRG1 EGF domain – biochemical, small-molecule microarray, 635 nm fluorescence, primary screen (AID 1081); details: higher = more signal;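 note: binding of the protein to compounds printed on small-molecule microarray slides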
[8] = FRG1 expression reporter modulators in myotubes – cell-based, C2C12 myotubes, firefly/Renilla luciferase, luminescence, FRG1 inhibition for FSHD, primary screen (AID 1084); details: FRG1 promoter luciferase, higher = more signal, called active from +8 up or from −8 down
[9] = small molecules captured by biotinylated probe aFST – biochemical, small-molecule microarray, fluorescence 635/667, stem cell growth factor project, primary screen (AID 1086); details: higher = more signal;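 note: score merges 667 nm fluorescence with signal-to-noise of each printed compound spot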
[10] = binders of probe aHhip on microarray, primary screen, stem cell growth factor project, biochemical, small-molecule microarray, fluorescence 635/667 (AID 1087); details: higher = more signal;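 note: score merges spot fluorescence at 667nm with spot signal to noise ratio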

Sequence of Neurogenic locus notch homolog protein 2 (Homo sapiens) (Q04721 whole entry, looked up, canonical isoform): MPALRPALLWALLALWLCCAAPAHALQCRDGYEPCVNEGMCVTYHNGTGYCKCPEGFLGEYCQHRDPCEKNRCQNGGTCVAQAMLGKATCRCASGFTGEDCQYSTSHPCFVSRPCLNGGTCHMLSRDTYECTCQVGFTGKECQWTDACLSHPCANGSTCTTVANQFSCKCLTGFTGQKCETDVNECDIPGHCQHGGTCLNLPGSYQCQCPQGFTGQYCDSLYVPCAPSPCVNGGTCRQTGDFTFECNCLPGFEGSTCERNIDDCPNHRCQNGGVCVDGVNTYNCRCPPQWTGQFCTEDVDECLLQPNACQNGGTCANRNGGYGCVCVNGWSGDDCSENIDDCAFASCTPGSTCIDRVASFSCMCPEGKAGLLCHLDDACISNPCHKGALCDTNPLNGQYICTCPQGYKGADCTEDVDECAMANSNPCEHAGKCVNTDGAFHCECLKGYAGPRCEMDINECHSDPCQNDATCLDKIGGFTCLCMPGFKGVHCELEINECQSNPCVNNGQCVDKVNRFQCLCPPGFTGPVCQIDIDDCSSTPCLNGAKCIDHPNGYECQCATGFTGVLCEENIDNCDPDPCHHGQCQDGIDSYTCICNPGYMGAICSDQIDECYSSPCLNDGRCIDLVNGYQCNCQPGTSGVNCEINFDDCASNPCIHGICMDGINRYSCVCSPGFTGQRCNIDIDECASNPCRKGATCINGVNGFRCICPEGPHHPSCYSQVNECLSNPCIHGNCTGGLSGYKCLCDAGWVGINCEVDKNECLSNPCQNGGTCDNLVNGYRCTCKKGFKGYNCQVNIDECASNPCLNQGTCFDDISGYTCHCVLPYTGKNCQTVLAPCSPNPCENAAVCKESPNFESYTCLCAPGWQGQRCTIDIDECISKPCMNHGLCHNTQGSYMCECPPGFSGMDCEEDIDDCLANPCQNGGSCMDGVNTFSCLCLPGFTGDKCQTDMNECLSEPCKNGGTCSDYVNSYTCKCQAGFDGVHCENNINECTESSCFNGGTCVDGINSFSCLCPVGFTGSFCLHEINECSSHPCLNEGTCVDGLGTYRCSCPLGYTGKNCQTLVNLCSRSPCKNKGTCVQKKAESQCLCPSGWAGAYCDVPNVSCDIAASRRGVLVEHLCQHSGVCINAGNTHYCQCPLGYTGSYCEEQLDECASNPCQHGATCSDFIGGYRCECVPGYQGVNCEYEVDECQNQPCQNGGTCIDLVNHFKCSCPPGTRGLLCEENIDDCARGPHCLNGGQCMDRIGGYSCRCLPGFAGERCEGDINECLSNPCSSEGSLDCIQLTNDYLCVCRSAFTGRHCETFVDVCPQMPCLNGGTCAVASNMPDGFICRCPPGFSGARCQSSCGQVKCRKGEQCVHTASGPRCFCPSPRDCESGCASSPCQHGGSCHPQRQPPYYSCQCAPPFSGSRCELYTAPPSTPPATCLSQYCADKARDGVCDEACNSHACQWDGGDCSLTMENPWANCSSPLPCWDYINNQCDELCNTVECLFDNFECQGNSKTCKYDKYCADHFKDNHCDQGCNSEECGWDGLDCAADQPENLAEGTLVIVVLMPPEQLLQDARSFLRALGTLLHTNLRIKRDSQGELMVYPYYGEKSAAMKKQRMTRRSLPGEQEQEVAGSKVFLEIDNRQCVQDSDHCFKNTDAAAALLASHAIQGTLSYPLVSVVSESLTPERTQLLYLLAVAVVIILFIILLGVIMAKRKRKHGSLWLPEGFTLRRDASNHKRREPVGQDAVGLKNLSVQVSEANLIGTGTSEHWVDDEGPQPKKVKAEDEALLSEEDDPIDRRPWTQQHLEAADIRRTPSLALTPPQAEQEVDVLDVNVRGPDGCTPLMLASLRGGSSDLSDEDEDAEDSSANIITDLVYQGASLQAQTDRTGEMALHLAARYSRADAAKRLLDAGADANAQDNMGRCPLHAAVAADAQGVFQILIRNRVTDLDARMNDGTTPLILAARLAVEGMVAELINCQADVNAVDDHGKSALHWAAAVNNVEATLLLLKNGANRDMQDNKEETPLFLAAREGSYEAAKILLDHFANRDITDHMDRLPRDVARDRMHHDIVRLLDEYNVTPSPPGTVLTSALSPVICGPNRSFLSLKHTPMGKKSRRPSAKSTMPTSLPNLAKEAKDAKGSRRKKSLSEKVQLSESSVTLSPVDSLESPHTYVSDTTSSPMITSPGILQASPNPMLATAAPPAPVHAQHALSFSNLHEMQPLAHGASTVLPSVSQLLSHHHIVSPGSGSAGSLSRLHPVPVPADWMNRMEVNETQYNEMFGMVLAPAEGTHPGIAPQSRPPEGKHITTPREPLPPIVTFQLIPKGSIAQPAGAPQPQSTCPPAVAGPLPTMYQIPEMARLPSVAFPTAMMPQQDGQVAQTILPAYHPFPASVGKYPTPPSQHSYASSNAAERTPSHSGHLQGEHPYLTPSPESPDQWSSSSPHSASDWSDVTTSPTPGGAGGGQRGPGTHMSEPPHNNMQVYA
Sequence of Pro-neuregulin-1, membrane-bound isoform (Homo sapiens) (Q02297 whole entry, looked up, the tested form may be a part, canonical isoform): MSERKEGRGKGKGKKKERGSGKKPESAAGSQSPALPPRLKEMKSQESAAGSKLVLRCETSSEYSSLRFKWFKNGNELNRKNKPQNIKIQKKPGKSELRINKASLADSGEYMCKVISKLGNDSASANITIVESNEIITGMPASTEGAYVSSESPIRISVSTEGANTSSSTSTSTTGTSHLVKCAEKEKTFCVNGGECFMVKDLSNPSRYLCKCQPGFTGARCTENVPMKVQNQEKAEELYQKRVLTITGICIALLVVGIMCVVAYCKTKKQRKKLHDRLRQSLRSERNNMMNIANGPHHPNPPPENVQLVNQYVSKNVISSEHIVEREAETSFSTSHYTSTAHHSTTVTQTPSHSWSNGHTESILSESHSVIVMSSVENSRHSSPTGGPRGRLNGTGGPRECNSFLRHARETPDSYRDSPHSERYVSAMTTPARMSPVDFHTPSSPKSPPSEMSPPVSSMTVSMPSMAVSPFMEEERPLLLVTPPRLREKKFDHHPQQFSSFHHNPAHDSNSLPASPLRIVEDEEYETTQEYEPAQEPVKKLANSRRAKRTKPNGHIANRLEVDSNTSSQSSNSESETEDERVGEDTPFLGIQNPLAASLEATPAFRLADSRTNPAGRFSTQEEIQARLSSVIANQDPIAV

## CCCCN1CC=CC23O[C@@H]4C=CCCOC(=O)C4[C@H]2C(=O)N(CCCCCCO)[C@@H]3C1=O (stereo not given in full)
[1]
  composite z-score: -0.206
[2]
  composite z-score: -0.596
[3]
  composite z-score: -0.246
[4]
  composite z-score: -0.309
[5]
  composite z-score: -1.1
[6]
  composite z-score: 1.2
[7]
  composite z-score: 1.41
[8]
  z-score: 0.357 (inactive)
[9]
  composite z-score: -0.422
[10]
  composite z-score: -0.7

## COCCOC(=O)N1C(=O)[C@@]2(c3cc(C#Cc4ccc(OC)cc4)ccc31)[C@H](c1ccc(O)cc1)N1[C@H](c3ccccc3)[C@H](c3ccccc3)OC(=O)[C@H]1[C@@H]2C(=O)N1CCc2cc(OC)c(OC)cc2C1
[1]
  composite z-score: 0.0419
[2]
  composite z-score: 0.87
[3]
  composite z-score: 0.0415
[4]
  composite z-score: 0.475
[5]
  composite z-score: 0.971
[6]
  composite z-score: 0.71
[7]
  composite z-score: 0.898
[8]
  z-score: -0.0112 (inactive)
[9]
  composite z-score: 0.611
[10]
  composite z-score: 0.0873

## COc1cc(C(O)C2C=CC3C(=O)NC(=O)C3N2Nc2ccccn2)cc(OC)c1OC (stereo not given)
[1]
  composite z-score: -0.184
[2]
  composite z-score: 0.299
[3]
  composite z-score: 0.0353
[4]
  composite z-score: 0.52
[5]
  composite z-score: 1.4
[6]
  composite z-score: 0.802
[7]
  composite z-score: 1.3
[8]
  z-score: 1.73 (inactive)
[9]
  composite z-score: 0.0676
[10]
  composite z-score: -0.0618

## COCCOC(=O)N1C(=O)[C@@]2(c3cc(C#Cc4ccc(OC)cc4)ccc31)[C@H](c1ccccc1OCCO)N1[C@H](c3ccccc3)[C@H](c3ccccc3)OC(=O)[C@H]1[C@@H]2C(=O)NC[C@H](O)c1ccccc1
[1]
  composite z-score: -0.532
[2]
  composite z-score: 0.579
[3]
  composite z-score: -0.0744
[4]
  composite z-score: 0.514
[5]
  composite z-score: 1.09
[6]
  composite z-score: 1.12
[7]
  composite z-score: 1.3
[8]
  z-score: 0.19 (inactive)
[9]
  composite z-score: 0.499
[10]
  composite z-score: -0.0346

## Cc1ccc(S[C@]2(C(=O)NCCCN(C)C)CC(=O)N(Cc3cc(C(F)(F)F)cc(C(F)(F)F)c3)[C@@H]2c2ccc(CO)cc2I)cc1
[1]
  composite z-score: 0.746
[2]
  composite z-score: 0.0752
[3]
  composite z-score: -0.0894
[4]
  composite z-score: -0.21
[5]
  composite z-score: -1.21
[6]
  composite z-score: 2.07
[7]
  composite z-score: 0.634
[8]
  z-score: 0.452 (inactive)
[9]
  composite z-score: -0.191
[10]
  composite z-score: -0.0994

## CC(C)OC(=O)C=C1C[C@@H](c2ccccn2)O[C@@H](c2ccccn2)O1
[1]
  composite z-score: -0.431
[2]
  composite z-score: -0.121
[3]
  composite z-score: -0.158
[4]
  composite z-score: 0.0234
[5]
  composite z-score: -0.538
[6]
  composite z-score: -0.13
[7]
  composite z-score: 1.27
[8]
  z-score: 0.805 (inactive)
[9]
  composite z-score: -0.171
[10]
  composite z-score: -0.112

## C=C(COC)/C(=C/C[C@@H](OC(C)=O)c1ccc(OCCO)cc1)c1cnc2ccccc2c1
[1]
  composite z-score: -0.123
[2]
  composite z-score: 0.093
[3]
  composite z-score: 0.0059
[4]
  composite z-score: 0.647
[5]
  composite z-score: 0.912
[6]
  composite z-score: 0.521
[7]
  composite z-score: 0.957
[8]
  z-score: -0.265 (inactive)
[9]
  composite z-score: 0.253
[10]
  composite z-score: 0.0413

## C[C@@]1([C@@H](NC(=O)c2ccc(-c3ccccc3)cc2)c2ccc(Cl)cc2)C[C@H]1C1CCCCC1
[1]
  composite z-score: 0.512
[2]
  composite z-score: 0.903
[3]
  composite z-score: 0.276
[4]
  composite z-score: 0.473
[5]
  composite z-score: 1.43
[6]
  composite z-score: 1.86
[7]
  composite z-score: 0.883
[8]
  z-score: -0.203 (inactive)
[9]
  composite z-score: 0.893
[10]
  composite z-score: 0.133

## O=C1N[C@@H](Cc2ccccc2)C(=O)N2[C@@H]1C[C@@H](C(=O)O)[C@H]2c1cccc(OCCO)c1
[1]
  composite z-score: 0.0693
[2]
  composite z-score: 0.571
[3]
  composite z-score: 0.0127
[4]
  composite z-score: 0.801
[5]
  composite z-score: 0.399
[6]
  composite z-score: 1.54
[7]
  composite z-score: 1.38
[8]
  z-score: 9.18 (active)
[9]
  composite z-score: 0.166
[10]
  composite z-score: -0.0237

## CCCCCCc1nc(-c2ccc(OC)nc2)cc2c1[Si](C(C)C)(C(C)C)O[C@H]2c1ccccc1
[1]
  composite z-score: -0.16
[2]
  composite z-score: -0.0924
[3]
  composite z-score: 0.0131
[4]
  composite z-score: 0.0809
[5]
  composite z-score: 0.144
[6]
  composite z-score: -0.384
[7]
  composite z-score: -0.821
[8]
  z-score: -0.566 (inactive)
[9]
  composite z-score: -0.546
[10]
  composite z-score: -0.146

## CC(C)C[C@@H]1NC(=O)[C@@H]2C[C@H](C(=O)NCc3ccc(F)cc3)[C@H](c3cccc(OCCO)c3)N2C1=O
[1]
  composite z-score: 0.0163
[2]
  composite z-score: 0.297
[3]
  composite z-score: -0.0861
[4]
  composite z-score: 0.362
[5]
  composite z-score: -0.575
[6]
  composite z-score: -0.0212
[7]
  composite z-score: 1.32
[8]
  z-score: -0.148 (inactive)
[9]
  composite z-score: -0.405
[10]
  composite z-score: -0.236

## O=C1c2ccccc2[C@](Cc2ccccc2I)(C(=O)NCC(F)(F)F)[C@H](c2ccc(CO)cc2)N1Cc1ccccc1Cl
[1]
  composite z-score: -0.266
[2]
  composite z-score: 0.0347
[3]
  composite z-score: 0.0069
[4]
  composite z-score: 0.106
[5]
  composite z-score: 0.95
[6]
  composite z-score: 1.74
[7]
  composite z-score: 1.28
[8]
  z-score: -1.05 (inactive)
[9]
  composite z-score: 0.748
[10]
  composite z-score: 0.0373

## [N-]=[N+]=NCc1ccccc1[C@@H]1OC(c2ccc(OCCCO)cc2)=N[C@]1(Cc1ccccc1)C(=O)NCC(O)CO (stereo not given in full)
[1]
  composite z-score: 0.798
[2]
  composite z-score: 0.42
[3]
  composite z-score: 0.126
[4]
  composite z-score: 0.343
[5]
  composite z-score: -0.119
[6]
  composite z-score: 1.84
[7]
  composite z-score: 1.2
[8]
  z-score: -0.339 (inactive)
[9]
  composite z-score: 0.421
[10]
  composite z-score: 0.132

## CN1C(=O)C2C=CC(C(O)c3ccc([N+](=O)[O-])cc3)N(N3CCCCC3)C2C1=O (stereo not given)
[1]
  composite z-score: 1.11
[2]
  composite z-score: -0.306
[3]
  composite z-score: 0.132
[4]
  composite z-score: 0.695
[5]
  composite z-score: 1.6
[6]
  composite z-score: 1.3
[7]
  composite z-score: 0.961
[8]
  z-score: 0.198 (inactive)
[9]
  composite z-score: 1.36
[10]
  composite z-score: -0.365

## O=C1C[C@]2(c3ccc([N+](=O)[O-])cc3)C(=O)N(CC(F)(F)F)c3cc(CO)ccc3[C@H]2N1C1CCCCC1
[1]
  composite z-score: 0.342
[2]
  composite z-score: -0.819
[3]
  composite z-score: -0.148
[4]
  composite z-score: -0.91
[5]
  composite z-score: -0.488
[6]
  composite z-score: -0.722
[7]
  composite z-score: -1.5
[8]
  z-score: 0.0655 (inactive)
[9]
  composite z-score: -0.167
[10]
  composite z-score: -0.226

## CCCC[C@H]1OB(O)C[C@H]2C1=C(COC)Cn1c(=O)n(-c3ccccc3)c(=O)n12
[1]
  composite z-score: -0.516
[2]
  composite z-score: 0.107
[3]
  composite z-score: -0.157
[4]
  composite z-score: 0.392
[5]
  composite z-score: 0.325
[6]
  composite z-score: -0.19
[7]
  composite z-score: 0.484
[8]
  z-score: 0.103 (inactive)
[9]
  composite z-score: 0.199
[10]
  composite z-score: -0.236
